This note sets out measurements from PubChem BioAssay (EPA / NIEHS).

A short description of assay [1]: ACEA_ER_80hr: ACEA Biosciences xCELLigence Real-Time Cell Analysis on Estrogen Receptor Agonism for Proliferation (AID 2282667; active means hit-call score of the fitted dose curve at least 0.9, where 1 is the maximum). As to conditions: T47D proliferation, impedance (xCELLigence), 80 h. Summed up: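 Impedance readout (RT-CES) of T47D proliferation at 80 h post-dose; gain of signal vs DMSO baseline. Compounds: 8 conc, 1:4 serial, top 100 uM final, ≤0.5% DMSO; biological duplicate.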

The nature of assay [2]: ATG_CRE_CIS: Attagene CIS-FACTORIAL HepG2 Assay for human cAMP Responsive Element (CRE) binding protein 3 (AID 2282926). Particulars: HepG2 CRE cis-reporter, Attagene multiplexed mRNA; actives raise or lower the signal. Put shortly:
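Endogenous CRE-binding activity in HepG2 is reported through a cis-regulated transfected reporter. Following a day of exposure, mRNA levels are determined by reverse transcription PCR and fluorescent fragment analysis; fits run in both directions versus DMSO.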

The target of assay [3] is CCAAT/enhancer-binding protein beta (Homo sapiens) (UniProt P17676). Description: ATG_C_EBP_CIS: Attagene CIS-FACTORIAL HepG2 Assay for human CCAAT/Enhancer Binding Protein (C/EBP) beta (AID 2282927). As to conditions: HepG2 Attagene cis-factorial transcription factor reporter; actives raise or lower the signal. Summed up:
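Changes in reporter mRNA, rather than exogenous chimeric receptor activity, reflect native C/EBP signalling in transfected HepG2 cells dosed for 24 h; transcripts are detected by RT-PCR and capillary electrophoresis.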

The nature of assay [4]: ATG_CMV_CIS: Attagene CIS-FACTORIAL HepG2 Assay for human CMV (Internal Marker) (AID 2282928).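 Further: endpoint acts as a background internal control marker rather than a target.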 As to conditions: HepG2 CMV promoter reporter, transcription factor profiling; actives raise or lower the signal. Put shortly:
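After transient transfection of HepG2 with reporter transcription units driven by cis-regulatory promoters, cells receive test chemical for 24 h. Labeled reporter amplicons, digested with HpaI, are sized and quantified by capillary electrophoresis against DMSO.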

The nature of assay [5]: ATG_DR4_LXR_CIS: Attagene CIS-FACTORIAL HepG2 Assay for human Liver X Receptor (LXR), DR4 submotif (AID 2282929). As to conditions: HepG2 Attagene DR4 cis-reporter, mRNA transcription; actives raise or lower the signal. Put shortly: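 The endpoint is DR4-element-driven reporter transcripts after 24 h chemical exposure of transfected HepG2 cells. These were measured via RT-PCR and capillary electrophoresis, and gain or loss of signal was fitted relative to DMSO controls.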

For assay [6], the target named is Aryl hydrocarbon receptor (Homo sapiens) (UniProt P35869). Nature of the assay: ATG_Ahr_CIS: Attagene CIS-FACTORIAL HepG2 Assay for human Aryl Hydrocarbon Receptor (Ahr) (AID 2282930). As to conditions: HepG2 AhR cis-factorial reporter transcription; actives raise or lower the signal. Put shortly:
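HepG2, transient MRTU (cis) transfection, 24 h exposure. RNA → cDNA → PCR → 6-FAM primer extension → HpaI 2 h 37 C → CE. Fit: bidirectional, DMSO baseline.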

Assay [7] can be described thus: ATG_AP_1_CIS: Attagene CIS-FACTORIAL HepG2 Assay for human Activator Protein 1 (AP-1) (AID 2282931). As to conditions: HepG2 Attagene cis-factorial AP-1 reporter mRNA; actives raise or lower the signal. Put shortly: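 Readout is reporter transcript level from endogenous transcription factor activity, quantified by RT-PCR with fluorescent primer extension and capillary electrophoresis. Transiently transfected HepG2 cells, 24 h exposure. Curves fitted both directions versus DMSO.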

Assay [8] in a line: ATG_AP_2_CIS: Attagene CIS-FACTORIAL HepG2 Assay for human Activator Protein 2 (AP-2) (AID 2282932). Particulars: HepG2 AP-2 cis-reporter, Attagene transcription factor profiling; actives raise or lower the signal. Put shortly: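 Step one: transient transfection of HepG2 with reporter transcription units. Step two: 24 h chemical exposure. Step three: RNA extraction, RT-PCR, labelled fragment analysis by capillary electrophoresis; DMSO serves as baseline.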

The nature of assay [9]: ATG_BRE_CIS: Attagene CIS-FACTORIAL HepG2 Assay for human Bone Morphogenetic Protein (BMP) Response Element (BRE) (AID 2282933). As to conditions: HepG2 BMP response element reporter, Attagene transcription factor profiling; actives raise or lower the signal. Put shortly:
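HepG2 cells transiently transfected with multiplexed cis-element reporter units were dosed with chemical for 24 h. Reporter mRNA was measured by RT-PCR with fluorescent labelling, HpaI digestion and capillary electrophoresis; bidirectional fitting relative to DMSO.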

In assay [10] the target is Retinoic acid receptor alpha (Homo sapiens) (UniProt P10276). Description: ATG_DR5_RAR_CIS: Attagene CIS-FACTORIAL HepG2 Assay for human Retinoic Acid Receptor Alpha (RARE), DR5 submotif (AID 2282934). Particulars: HepG2 Attagene cis-factorial RARE DR5 reporter, mRNA; actives raise or lower the signal. Summed up:
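HepG2, transient cis-reporter transfection, 24 h exposure. mRNA readout: RT-PCR, FAM label, HpaI cut, capillary electrophoresis. DMSO baseline, gain/loss fitting.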

Assay [11] has as its target Transcription factor E2F1 (Homo sapiens) (UniProt Q01094). Nature of the assay: ATG_E2F_CIS: Attagene CIS-FACTORIAL HepG2 Assay for human E2F Transcription Factor 1 (AID 2282935). As to conditions: HepG2 Attagene cis-reporter, E2F reporter RNA transcripts; actives raise or lower the signal. Put shortly:
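Total RNA from 24 h-treated, reporter-transfected HepG2 cells undergoes DNase I treatment, oligo(dT) reverse transcription, PCR and 6-FAM primer extension before capillary electrophoresis.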

Assay [12] can be described thus: ATG_E_Box_CIS: Attagene CIS-FACTORIAL HepG2 Assay for human Enhancer Box (E-box) (AID 2282936). As to conditions: HepG2 E-box cis-reporter transcription, actives raise or lower the signal. Summed up:
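DMSO served as negative control and baseline for bidirectional fitting. Human hepatoma HepG2 cells, transiently transfected with cis-reporter constructs, were dosed 24 h; reporter mRNA read by RT-PCR and capillary electrophoresis.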

Assay [13] is described as follows: ATG_M_61_CIS: Attagene CIS-FACTORIAL HepG2 Assay for M61 Transcription Factor (Internal Marker) (AID 2282937). Particulars: HepG2 Attagene CIS-FACTORIAL M61 internal marker reporter; actives raise or lower the signal. Summed up: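 Readout is reporter mRNA by RT-PCR, fluorescent primer extension and capillary electrophoresis, with gain or loss fitted relative to DMSO. Transfected HepG2 cells carrying endogenous-TF-driven cis reporters were exposed to chemicals for 24 hours.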

Assay [14] can be described thus: ATG_EGR_CIS: Attagene CIS-FACTORIAL HepG2 Assay for human Early Growth Response 1 (EGR1) (AID 2282938). Particulars: HepG2 Attagene CIS-FACTORIAL EGR reporter mRNA; actives raise or lower the signal. Put shortly:
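After 24 h compound exposure, RNA from reporter-transfected HepG2 cells was reverse-transcribed, PCR-amplified, fluorescently labelled and resolved by capillary electrophoresis. EGR1 reporter transcript changes, up or down, were fitted against DMSO, reflecting endogenous transcription-factor activity.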

A short description of assay [15]: ATG_M_19_CIS: Attagene CIS-FACTORIAL HepG2 Assay for M19 Transcription Factor (Internal Marker) (AID 2282939). Particulars: HepG2 Attagene CIS-FACTORIAL M19 internal marker reporter; actives raise or lower the signal. Summed up: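 HepG2 cells transiently transfected with cis-regulated multiple reporter transcription units were dosed for 24 h; reporter mRNA was quantified by RT-PCR, 6-FAM primer-extension labelling, HpaI digestion and capillary electrophoresis, with bidirectional fitting against DMSO baseline.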

Assay [16] is described as follows: ATG_ERE_CIS: Attagene CIS-FACTORIAL HepG2 Assay for Estrogen Response Element (ERE) (AID 2282940). As to conditions: HepG2 ERE cis-reporter, Attagene RNA transcript; actives raise or lower the signal. Put shortly:
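HepG2 cells transiently transfected with cis-promoter-driven multiplexed reporter transcription units report endogenous TF activity. After 24 h compound exposure, reporter mRNA is quantified by RT-PCR with capillary electrophoresis fluorescence; bidirectional fitting versus DMSO baseline.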

Assay [17] can be described thus: ATG_Ets_CIS: Attagene CIS-FACTORIAL HepG2 Assay for human Erythroblast Transformation Specific (ETS) (AID 2282941). As to conditions: HepG2 ETS cis-reporter transcription, actives raise or lower the signal. Put shortly: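 Human HepG2 hepatoma cells were transiently transfected with promoter-driven reporter constructs and treated for 24 hours. Reporter transcripts were quantified by RT-PCR with fluorescent primer extension; bidirectional curve fitting used DMSO as reference.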

For assay [18], the target named is Hepatocyte nuclear factor 3-beta (Homo sapiens) (UniProt Q9Y261). Description: ATG_FoxA2_CIS: Attagene CIS-FACTORIAL HepG2 Assay for human Forkhead box A2 (FOXA2) (AID 2282942). Particulars: HepG2 cis-reporter transcription factor activity, 24 h; actives raise or lower the signal. Summed up: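 Endogenous transcription factor activity is captured via cis-element-driven reporter transcripts in transfected HepG2. Total RNA taken at 24 h post-dosing; labelled RT-PCR products resolved by capillary electrophoresis. Gain or loss fitted versus DMSO.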
Hepatocyte nuclear factor 3-beta (Homo sapiens), sequence (Q9Y261 whole entry, looked up): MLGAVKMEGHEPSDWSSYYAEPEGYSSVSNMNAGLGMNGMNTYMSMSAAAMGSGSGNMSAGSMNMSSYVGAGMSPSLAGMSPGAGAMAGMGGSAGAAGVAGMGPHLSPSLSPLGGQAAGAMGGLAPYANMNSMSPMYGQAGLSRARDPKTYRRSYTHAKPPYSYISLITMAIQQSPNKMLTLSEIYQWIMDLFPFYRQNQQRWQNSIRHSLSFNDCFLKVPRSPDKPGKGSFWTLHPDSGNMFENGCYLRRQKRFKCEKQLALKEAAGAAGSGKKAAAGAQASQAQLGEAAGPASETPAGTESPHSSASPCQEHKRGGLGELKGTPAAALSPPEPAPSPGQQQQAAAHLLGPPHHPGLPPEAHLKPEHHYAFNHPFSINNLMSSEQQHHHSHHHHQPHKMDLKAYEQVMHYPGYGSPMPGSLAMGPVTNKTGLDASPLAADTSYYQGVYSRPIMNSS

Assay [19] is described as follows: ATG_FoxO_CIS: Attagene CIS-FACTORIAL HepG2 Assay for human Forkhead box O (FoxO) (AID 2282943). Particulars: HepG2 Attagene cis-reporter, FoxO element, mRNA; actives raise or lower the signal. Summed up: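 Human hepatoma HepG2 cells carry transiently introduced reporter transcription units controlled by cis promoter elements. Chemical treatment lasted 24 h, and mRNA signal was compared with DMSO.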

The nature of assay [20]: ATG_GATA_CIS: Attagene CIS-FACTORIAL HepG2 Assay for human GATA Binding Protein (AID 2282944). As to conditions: HepG2 GATA cis-element reporter, Attagene multiplex mRNA; actives raise or lower the signal. Put shortly: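 HepG2 cells transiently transfected with multiplexed cis-element reporter units reflecting endogenous transcription factor activity; reporter mRNA measured after 24 h dosing by RT-PCR, 6-FAM labeling, HpaI digestion and capillary electrophoresis. Bidirectional fitting versus DMSO baseline.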

Inconclusive results are not listed. The source made the active and inactive calls. How the source made its calls, unless noted: active means hit-call score of the fitted dose curve at least 0.9, where 1 is the maximum; inactive means score below 0.9.

Retinoic acid receptor alpha (Homo sapiens), sequence (P10276 whole entry, looked up): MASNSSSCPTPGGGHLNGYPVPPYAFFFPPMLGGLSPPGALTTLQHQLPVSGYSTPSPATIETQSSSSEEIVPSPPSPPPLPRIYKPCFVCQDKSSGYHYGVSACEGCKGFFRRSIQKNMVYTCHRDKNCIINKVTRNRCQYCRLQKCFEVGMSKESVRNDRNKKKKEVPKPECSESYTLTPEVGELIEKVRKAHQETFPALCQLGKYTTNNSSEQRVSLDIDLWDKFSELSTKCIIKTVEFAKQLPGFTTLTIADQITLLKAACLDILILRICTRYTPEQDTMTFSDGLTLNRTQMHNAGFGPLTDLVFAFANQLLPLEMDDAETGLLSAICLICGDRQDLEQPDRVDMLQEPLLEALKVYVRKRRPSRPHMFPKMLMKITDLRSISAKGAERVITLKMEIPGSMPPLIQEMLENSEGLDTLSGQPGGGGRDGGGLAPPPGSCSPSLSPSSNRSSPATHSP
Aryl hydrocarbon receptor (Homo sapiens), sequence (P35869 whole entry, looked up): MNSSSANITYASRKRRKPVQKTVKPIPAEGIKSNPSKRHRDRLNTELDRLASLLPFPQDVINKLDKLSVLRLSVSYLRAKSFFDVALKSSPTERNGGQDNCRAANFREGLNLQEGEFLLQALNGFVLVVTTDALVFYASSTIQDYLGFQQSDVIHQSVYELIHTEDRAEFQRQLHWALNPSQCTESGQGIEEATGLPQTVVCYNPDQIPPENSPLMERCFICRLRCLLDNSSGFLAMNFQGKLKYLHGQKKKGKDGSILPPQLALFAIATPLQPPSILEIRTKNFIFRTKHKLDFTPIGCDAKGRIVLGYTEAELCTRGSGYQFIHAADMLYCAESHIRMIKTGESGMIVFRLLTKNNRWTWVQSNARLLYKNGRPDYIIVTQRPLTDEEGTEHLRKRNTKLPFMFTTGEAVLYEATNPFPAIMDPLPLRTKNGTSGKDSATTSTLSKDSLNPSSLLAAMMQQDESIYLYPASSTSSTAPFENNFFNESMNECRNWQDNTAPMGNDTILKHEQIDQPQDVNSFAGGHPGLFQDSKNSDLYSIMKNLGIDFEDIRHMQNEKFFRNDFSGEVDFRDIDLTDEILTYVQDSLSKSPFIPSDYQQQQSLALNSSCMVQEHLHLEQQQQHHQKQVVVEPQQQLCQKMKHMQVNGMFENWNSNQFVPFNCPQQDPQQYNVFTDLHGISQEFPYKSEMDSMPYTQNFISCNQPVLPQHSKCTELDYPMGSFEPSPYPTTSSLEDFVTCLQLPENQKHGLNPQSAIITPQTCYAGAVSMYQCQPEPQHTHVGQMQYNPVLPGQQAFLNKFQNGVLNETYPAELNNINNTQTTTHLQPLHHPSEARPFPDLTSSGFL
CCAAT/enhancer-binding protein beta (Homo sapiens), sequence (P17676 whole entry, looked up): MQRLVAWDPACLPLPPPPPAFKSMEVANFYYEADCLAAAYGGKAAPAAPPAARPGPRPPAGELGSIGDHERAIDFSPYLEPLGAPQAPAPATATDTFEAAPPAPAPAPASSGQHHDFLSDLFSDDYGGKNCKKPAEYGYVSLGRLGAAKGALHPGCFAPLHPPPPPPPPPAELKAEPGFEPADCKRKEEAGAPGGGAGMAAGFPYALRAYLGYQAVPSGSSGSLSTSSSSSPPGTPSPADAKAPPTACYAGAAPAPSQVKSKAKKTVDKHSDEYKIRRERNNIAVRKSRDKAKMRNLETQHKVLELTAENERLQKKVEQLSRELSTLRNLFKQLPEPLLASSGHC
Transcription factor E2F1 (Homo sapiens), sequence (Q01094 whole entry, looked up): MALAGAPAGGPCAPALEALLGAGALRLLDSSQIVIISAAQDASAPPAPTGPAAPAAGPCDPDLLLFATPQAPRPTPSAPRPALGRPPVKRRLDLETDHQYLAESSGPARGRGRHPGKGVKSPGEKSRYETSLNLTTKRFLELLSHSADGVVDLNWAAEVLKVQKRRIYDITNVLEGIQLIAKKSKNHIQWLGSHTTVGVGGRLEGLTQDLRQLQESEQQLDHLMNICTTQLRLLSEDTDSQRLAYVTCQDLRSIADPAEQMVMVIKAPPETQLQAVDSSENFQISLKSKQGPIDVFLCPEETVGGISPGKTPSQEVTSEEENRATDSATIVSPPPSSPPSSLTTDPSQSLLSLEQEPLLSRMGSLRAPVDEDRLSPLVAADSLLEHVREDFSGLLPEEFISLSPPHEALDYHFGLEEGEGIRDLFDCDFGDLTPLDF

For `CCc1ccc(C)nc1`, the compound was classed as inactive in assay [1], in [2], in assay [3], in assay [4], in assay [5] and in [6]. The outcome in assay [7], in assay [8], in [9], in assay [10], in [11] and in assay [12] was inactive. Besides, the call in assay [13], in [14], in assay [15], in assay [16], in assay [17] and in assay [18] was inactive. In addition, the outcome in [19] and in [20] was inactive.

For `OCCCCl`, the result in [1], in assay [2], in assay [3], in assay [4], in assay [5] and in assay [6] was inactive. Also, the result in [7], in assay [8], in assay [9], in assay [10], in assay [11] and in assay [12] was inactive. The compound was classed as inactive in assay [13], in assay [14], in assay [15], in [16], in [17] and in assay [18]. In addition, the outcome in [19] and in assay [20] was inactive.

As to `O=C(Cl)c1ccc(Cl)cc1Cl`, the outcome in assay [1], in assay [2], in [3], in assay [4], in assay [5] and in assay [6] was inactive. Further, the result in [7], in [8], in assay [9], in assay [10], in assay [11] and in [12] was inactive. The outcome in [13], in [14], in assay [15], in [16], in assay [17] and in assay [18] was inactive. The call in assay [19] and in assay [20] was inactive.

In the case of `CCc1cccc(C)c1N(C(=O)C(=O)O)C(C)COC` (stereo not given), the compound was called inactive in [1], in assay [2], in assay [3], in assay [4], in [5] and in [6]. In addition, the call in [7], in assay [8], in assay [9], in [10], in assay [11] and in [12] was inactive. In addition, the result in [13], in assay [14], in assay [15], in [16], in assay [17] and in [18] was inactive. In addition, the compound was classed as inactive in [19] and in [20].

On to `CSc1ccc(O)cc1C`, for which the compound was classed as inactive in assay [1], in assay [2], in assay [3], in [4], in assay [5] and in assay [6]. The compound was called inactive in [7], in [8], in assay [9], in [10], in [11] and in assay [12]. The call in assay [13], in assay [14], in [15], in assay [17], in assay [18] and in assay [19] was inactive. Also, the call in assay [20] was inactive. Also, the AC50 (usually the concentration at which the activity in the assay is half-maximal) in assay [16] is 31.7 µM (active).

As to `FC(F)(F)C(F)(F)C(F)(F)CC1CO1` (stereo not given), the compound was classed as inactive in [1], in assay [2], in assay [3], in [4], in assay [5] and in [6]. The compound was called inactive in assay [7], in assay [8], in assay [9], in assay [10], in assay [11] and in assay [12]. The call in [13], in assay [14], in assay [15], in assay [16], in assay [17] and in [18] was inactive. Besides, the compound was classed as inactive in assay [19] and in [20].

For the compound `CC(C)(C)c1cc(CCC(=O)OCC(COC(=O)CCc2cc(C(C)(C)C)c(O)c(C(C)(C)C)c2)(COC(=O)CCc2cc(C(C)(C)C)c(O)c(C(C)(C)C)c2)COC(=O)CCc2cc(C(C)(C)C)c(O)c(C(C)(C)C)c2)cc(C(C)(C)C)c1O`, the AC50 is 0.173 µM (active) in assay [1] and 7.29 µM (active) in assay [16]. Also, the call in [2], in [3], in assay [4], in assay [5], in assay [6] and in assay [7] was inactive. Besides, the compound was classed as inactive in [8], in [9], in assay [10], in assay [11], in assay [12] and in assay [13]. Further, the outcome in assay [14], in assay [15], in assay [17], in assay [18], in assay [19] and in assay [20] was inactive.
